Results from PubChem BioAssay AID624137 (Broad Institute, 2012).
In all, about 31,000 compounds went through this assay and about 360 (1.2%) were called active. The rule behind the calls is not given here. For the sample, actives were picked, then their nearest neighbours and some compounds at random.

Target: DNA-binding protein inhibitor ID-4 (Homo sapiens) (UniProt P47928)
Assay: PubChem AID 624137;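 note: a binder raises fluorescence above local background on the spot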
Conditions: small molecule microarray, Flag-ID4 binding, fluorescence F/B

Chain of DNA-binding protein inhibitor ID-4 (Homo sapiens) (P47928 whole entry, looked up): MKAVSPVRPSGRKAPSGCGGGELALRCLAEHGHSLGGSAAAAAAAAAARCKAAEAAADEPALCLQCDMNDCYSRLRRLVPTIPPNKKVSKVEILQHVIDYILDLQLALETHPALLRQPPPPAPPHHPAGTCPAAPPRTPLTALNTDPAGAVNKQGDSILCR

Which outcome does the source give for O=C(C[C@@H]1CC[C@H](NC(=O)Nc2cc(F)ccc2F)[C@H](CO)O1)NCc1ccncn1 here?
Its outcome is “inactive”.

CC(C)NC(=O)N(C)C[C@H]1Oc2cc(-c3cncnc3)ccc2S(=O)(=O)N([C@@H](C)CO)C[C@H]1C was tested. Which outcome did it give?
Its outcome is “inactive”.

Cc1cc(C)c(OCC(=O)Nc2cccnc2)c(Br)c1 was tested. Which outcome did it give?
The outcome was “inactive”.

With CCC(=O)N(C)C[C@H]1Oc2ncc(-c3ccc(C)cc3)cc2C(=O)N([C@@H](C)CO)C[C@@H]1C as the compound, how does the outcome read?
Its outcome is “inactive”.

For O=C(CSc1nccc(=O)[nH]1)Nc1cccc(Br)c1, which outcome is on record?
Its outcome is “inactive”.

For CC(C)C#Cc1cnc2c(c1)C(=O)N([C@H](C)CO)C[C@@H](C)[C@H](CN(C)Cc1ccccc1)O2, which outcome is on record?
Its outcome is “inactive”.

Which outcome does the source give for O=C(CN1CCCC1)Nc1sc2c(c1C(=O)Nc1ccccc1)CCCC2 here?
Its outcome is “inactive”.

For CC(C)NC(=O)N(C)C[C@@H]1Oc2ncc(C#CC3CC3)cc2C(=O)N([C@@H](C)CO)C[C@H]1C, which outcome is on record?
Its outcome is “inactive”.

With CCC1=NN(C(=O)C(C)C)C(O)(c2ccc(Br)cc2)C1 (stereo not drawn) as the compound, how does the outcome read?
The outcome was “inactive”.

O=C(CSc1nnc(-c2ccccc2)n1-c1ccccc1)c1ccc(F)cc1 was tested. Which outcome did it give?
The outcome was “inactive”.

How did the outcome turn out when C[C@@H]1CN([C@H](C)CO)C(=O)c2cc(-c3ccccc3F)cnc2O[C@H]1CN(C)C(=O)CN(C)C was run?
Its outcome is “inactive”.

For CCCN(C)C[C@H]1Oc2cc(-c3ccc(C)cc3)ccc2S(=O)(=O)N([C@H](C)CO)C[C@H]1C, which outcome is on record?
Its outcome is “inactive”.

How did the outcome turn out when O=C(C[C@H]1CC[C@H](NS(=O)(=O)c2ccccc2)[C@H](CO)O1)NCc1ccncn1 was run?
Its outcome is “inactive”.

Which outcome does the source give for O=[N+]([O-])c1ccccc1/C=C/CN1CCC(O)CC1 here?
Its outcome is “active”.

How did the outcome turn out when C[C@@H]1CN([C@@H](C)CO)C(=O)c2cc(Br)cnc2O[C@@H]1CN(C)C(=O)C1CCCCC1 was run?
The outcome was “inactive”.

COc1ccccc1-c1cnc2c(c1)C(=O)N([C@H](C)CO)C[C@H](C)[C@H](CN(C)Cc1cccnc1)O2 was tested. Which outcome did it give?
Its outcome is “inactive”.

O=C(c1cccc(S(=O)(=O)N2CCOCC2)c1)N(Cc1ccccc1)c1ccccn1 was tested. Which outcome did it give?
The outcome was “inactive”.

Which outcome does the source give for CO[C@@H]1CN(C)C(=O)c2cc(NC(=O)c3ccccc3F)ccc2OC[C@@H](C)N(CC2CC2)C[C@H]1C here?
Its outcome is “inactive”.

With Cc1noc(C)c1NC(=O)N[C@H]1CC[C@H](CC(=O)N2CCCCC2)O[C@@H]1CO as the compound, how does the outcome read?
Its outcome is “inactive”.

Which outcome does the source give for C[C@H](CO)N1C[C@H](C)[C@@H](CN(C)C)Oc2ncc(-c3cccc(F)c3)cc2C1=O here?
Its outcome is “inactive”.

How did the outcome turn out when C[C@H](CO)N1C[C@H](C)[C@H](CN(C)C(=O)c2cccnc2)Oc2ncc(C3=CCCC3)cc2C1=O was run?
Its outcome is “inactive”.

Which outcome does the source give for COc1ccc(NC(=O)N[C@@H]2C=C[C@H](CC(=O)NC3CCC3)O[C@@H]2CO)cc1 here?
Its outcome is “inactive”.

With COc1ccccc1-c1ccc2c(c1)O[C@H](CN(C)C(=O)c1cccnc1)[C@H](C)CN([C@@H](C)CO)S2(=O)=O as the compound, how does the outcome read?
Its outcome is “inactive”.

With O=C(CCN1CCCCC1)N[C@@H]1C=C[C@@H](CC(=O)N2CCC(Cc3ccccc3)CC2)O[C@H]1CO as the compound, how does the outcome read?
The outcome was “inactive”.

Cc1ccc(Cc2cncc(O)c2)cc1S(=O)(=O)O was tested. Which outcome did it give?
The outcome was “active”.

How did the outcome turn out when Cc1ccccc1NS(=O)(=O)c1cccc(C(=O)Nc2ccccc2[N+](=O)[O-])c1 was run?
The outcome was “inactive”.

C[C@@H]1CN([C@H](C)CO)S(=O)(=O)c2ccc(-c3cccc(C#N)c3)cc2O[C@@H]1CN(C)C(=O)Nc1ccccc1F was tested. Which outcome did it give?
The outcome was “active”.

For C[C@H]1CN([C@@H](C)CO)S(=O)(=O)c2ccc(-c3cccc(F)c3)cc2O[C@@H]1CN(C)C, which outcome is on record?
Its outcome is “inactive”.

Which outcome does the source give for COc1ccc(NC(=O)Cc2nc(-c3cc4ccccc4oc3=O)cs2)cc1 here?
Its outcome is “inactive”.

With O=C(CN1C(=O)c2ccccc2S1(=O)=O)Nc1ccc(F)c(F)c1 as the compound, how does the outcome read?
The outcome was “inactive”.

Which outcome does the source give for Cn1cnc(S(=O)(=O)N[C@H]2C=C[C@H](CC(=O)NCC3CCCCC3)O[C@@H]2CO)c1 here?
The outcome was “inactive”.

Cc1ccccc1-c1ccc2c(c1)O[C@H](CN(C)C)[C@@H](C)CN([C@H](C)CO)S2(=O)=O was tested. Which outcome did it give?
The outcome was “inactive”.

How did the outcome turn out when CC(C)CC#Cc1cnc2c(c1)C(=O)N([C@H](C)CO)C[C@H](C)[C@@H](CN(C)Cc1ccccc1C(=O)O)O2 was run?
The outcome was “inactive”.

Which outcome does the source give for CC(C)CC#Cc1cnc2c(c1)C(=O)N([C@H](C)CO)C[C@H](C)[C@@H](CN(C)Cc1ccccc1)O2 here?
Its outcome is “inactive”.

COc1ccccc1-c1cnc2c(c1)C(=O)N([C@H](C)CO)C[C@@H](C)[C@@H](CN(C)Cc1ccncc1)O2 was tested. Which outcome did it give?
Its outcome is “inactive”.

Which outcome does the source give for O=C(C[C@H]1C=C[C@@H](NC(=O)Nc2cc(F)ccc2F)[C@H](CO)O1)NCCCN1CCOCC1 here?
Its outcome is “inactive”.

For C[C@@H](O)C#Cc1cnc2c(c1)C(=O)N([C@@H](C)CO)C[C@H](C)[C@@H](CN(C)CC1CCCCC1)O2, which outcome is on record?
The outcome was “inactive”.

For COc1ccccc1-c1cnc2c(c1)C(=O)N([C@@H](C)CO)C[C@@H](C)[C@H](CN(C)Cc1cccnc1)O2, which outcome is on record?
The outcome was “inactive”.

For C[C@H](CO)N1C[C@H](C)[C@@H](CN(C)C(=O)C2CC2)Oc2ncc(-c3cccc(F)c3)cc2C1=O, which outcome is on record?
Its outcome is “inactive”.

With C[C@@H]1CN([C@@H](C)CO)S(=O)(=O)c2ccc(-c3cccc(C#N)c3)cc2O[C@@H]1CN(C)Cc1cccc(F)c1 as the compound, how does the outcome read?
The outcome was “inactive”.

For O=C(NCC[C@H]1CC[C@@H](NC(=O)C2CCCCC2)[C@@H](CO)O1)c1ccc(F)cc1, which outcome is on record?
Its outcome is “inactive”.

CCC(=O)N(C)C[C@@H]1Oc2ncc(C#Cc3ccccc3)cc2C(=O)N([C@@H](C)CO)C[C@H]1C was tested. Which outcome did it give?
The outcome was “inactive”.

C[C@H](CO)N1C[C@H](C)[C@H](CN(C)C)Oc2cc(C#CC3CC3)ccc2S1(=O)=O was tested. Which outcome did it give?
The outcome was “inactive”.

How did the outcome turn out when O=C(OCCN1CCCCC1)c1cccc(COc2ccc3ccccc3c2)c1 was run?
The outcome was “inactive”.

How did the outcome turn out when C[C@@H]1CN([C@H](C)CO)C(=O)c2cc(C#CCC3CCCC3)cnc2O[C@H]1CN(C)C(=O)c1cnccn1 was run?
Its outcome is “inactive”.

How did the outcome turn out when O=C(C[C@H]1CC[C@@H](NC(=O)Cc2ccccn2)[C@H](CO)O1)NCCc1ccccc1 was run?
The outcome was “inactive”.

C[C@@H]1CN([C@@H](C)CO)S(=O)(=O)c2ccc(C#CCC3CCCC3)cc2O[C@@H]1CN(C)C was tested. Which outcome did it give?
The outcome was “inactive”.

For O=C(N[C@@H]1CC[C@@H](CC(=O)N2CCc3ccccc3C2)O[C@H]1CO)C1CCC1, which outcome is on record?
Its outcome is “inactive”.

How did the outcome turn out when COc1cccc(/C=C(\C#N)C(=O)Nc2c(C)n(C)n(-c3ccccc3)c2=O)c1 was run?
Its outcome is “inactive”.

How did the outcome turn out when O=C(C[C@@H]1CC[C@H](NC(=O)C2CC2)[C@H](CO)O1)NCc1ccccc1Cl was run?
Its outcome is “inactive”.

Which outcome does the source give for CC(C)NC(=O)N(C)C[C@@H]1Oc2c(cccc2N(C)C)C(=O)N([C@@H](C)CO)C[C@H]1C here?
Its outcome is “active”.

CC(=O)N(C)C[C@@H]1Oc2ncc(C#CCc3ccccc3)cc2C(=O)N([C@H](C)CO)C[C@H]1C was tested. Which outcome did it give?
Its outcome is “inactive”.

For COCC(=O)Nc1ccc2c(c1)[C@H]1C[C@H](CC(=O)NCc3cccnc3)O[C@H](CO)[C@H]1O2, which outcome is on record?
The outcome was “inactive”.

With C[C@@H]1CN([C@@H](C)CO)C(=O)Cc2cc(NC(=O)Cc3cn(C)c4ccccc34)ccc2O[C@H]1CN(C)C(=O)NC1CCCCC1 as the compound, how does the outcome read?
Its outcome is “inactive”.

For N#Cc1c(NC(=O)CCn2cnc3ccccc3c2=O)sc2c1CCCC2, which outcome is on record?
Its outcome is “inactive”.

How did the outcome turn out when C[C@@H]1CN([C@@H](C)CO)S(=O)(=O)c2ccc(C#C[C@@H](C)O)cc2O[C@@H]1CN(C)C(=O)CN(C)C was run?
Its outcome is “inactive”.

How did the outcome turn out when Cc1ccc(S(=O)(=O)CCN2CCC(C(F)(F)F)CC2)cc1 was run?
The outcome was “inactive”.

With C[C@@H]1CN([C@@H](C)CO)C(=O)c2cc(C#CCN(C)C)cnc2O[C@@H]1CN(C)Cc1ccccn1 as the compound, how does the outcome read?
The outcome was “inactive”.

For C[C@H](CO)N1C[C@H](C)[C@H](CN(C)Cc2ccccc2)Oc2ncc(-c3ccccc3)cc2C1=O, which outcome is on record?
Its outcome is “inactive”.

Which outcome does the source give for C/C=C/c1ccc2c(c1)O[C@H](CN(C)C)[C@H](C)CN([C@H](C)CO)S2(=O)=O here?
The outcome was “inactive”.
